{
  "source": "PubChem BioAssay AID504757",
  "about": "(Sanford-Burnham Center for Chemical Genomics, 2011)",
  "target": "Cysteine protease ATG4B (Homo sapiens) (UniProt Q9Y4P1)",
  "sequence (Q9Y4P1 whole entry, looked up)": "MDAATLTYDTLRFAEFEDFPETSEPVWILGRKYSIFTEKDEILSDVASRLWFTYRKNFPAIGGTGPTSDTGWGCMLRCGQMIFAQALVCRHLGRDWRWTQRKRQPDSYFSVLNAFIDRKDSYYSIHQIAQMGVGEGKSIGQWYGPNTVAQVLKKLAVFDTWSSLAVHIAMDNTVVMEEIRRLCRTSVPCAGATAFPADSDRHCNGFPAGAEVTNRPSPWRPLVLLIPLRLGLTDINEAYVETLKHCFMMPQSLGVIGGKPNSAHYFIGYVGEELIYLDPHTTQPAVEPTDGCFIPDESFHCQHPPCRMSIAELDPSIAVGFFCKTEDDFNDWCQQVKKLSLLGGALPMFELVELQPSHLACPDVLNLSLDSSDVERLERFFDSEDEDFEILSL",
  "assay": "ATG4B protease inhibitors, retest, confirmation, biochemical, fluorescence, single concentration (AID 504757)",
  "conditions": "ATG4B protease fluorescent substrate cleavage assay; at 8.33 µM; stronger effect = higher value",
  "note": "The list shows a part of the results. The source made the active and inactive calls. Rule as the data show it: active = inhibition above about 39%; inactive = the rest.",
  "data": [
    {"smiles": "Cc1cc(OCc2cc(C(=O)O)oc2C)c2c3c(c(=O)oc2c1)CCCC3", "values": [
      {"measurement": "inhibition", "value": "66.3% (active)"}
    ]}
  ]
}
